Source: PubChem
HTT prom inh: inhibits huntingtin promoter activity | 0.93% of 48,000 active | Potency, µM (series often up to 57.5 µM), without a hit: at the top dose activity change, negative = inhibition, actives largely listed as inhibitors | HEK293 HTT promoter firefly luciferase reporter, 24 h; further: nearly all actives have a fitted effect of over 50% in size
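Firefly luciferase signal from promoter-reporter HEK293 cells was scaled between vehicle (0%) and zero RLU (-100%). Compounds were tested at final concentrations of up to 57.5 uM over 24 h at 37 degrees C. PTC124 at 50 uM final served as control inhibitor.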
S16 viability: toxic to S16 Pmp22-F2sN Schwann cells; AID 1508642; 0.48% of 43,000 active; S16 Pmp22-F2sN Schwann cells viability, CellTiter-Glo, 24 h; Potency, µM (doses to about 57.5 µM), for inactives: at the top dose activity change, negative = cytotoxicity, usual class: cytotoxic; further: on the % scale 0 is the no-effect control and ±100 the full control effect; nearly all actives have a fitted effect of over 65% in size
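S16 Schwann cells carrying the Pmp22-F2sN reporter, seeded in 1536-well format, were exposed to library compounds for 24 h at 37C. Viability was read as CellTiter-Glo luminescence after 15 min at room temperature.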
FH mod: Identification of activators of human fumarate hydratase by quantitative high-throughput screening; FH coupled MDH/diaphorase resazurin fluorescence, 15 min; Potency, µM (series often up to 79.9 µM), for inactives: at the highest dose activity change, negative = inhibition, usual class: inhibitors; 0.22% of 54,000 active; Fumarate hydratase, mitochondrial (Homo sapiens), P07954; AID 1347055, 2019; further: on the % scale 0 is the no-effect control and ±100 the full control effect; the screen sought activators but most active calls are inhibition curves; nearly all actives have a fitted effect of over 45% in size
Target sequence (P07954 whole entry, looked up): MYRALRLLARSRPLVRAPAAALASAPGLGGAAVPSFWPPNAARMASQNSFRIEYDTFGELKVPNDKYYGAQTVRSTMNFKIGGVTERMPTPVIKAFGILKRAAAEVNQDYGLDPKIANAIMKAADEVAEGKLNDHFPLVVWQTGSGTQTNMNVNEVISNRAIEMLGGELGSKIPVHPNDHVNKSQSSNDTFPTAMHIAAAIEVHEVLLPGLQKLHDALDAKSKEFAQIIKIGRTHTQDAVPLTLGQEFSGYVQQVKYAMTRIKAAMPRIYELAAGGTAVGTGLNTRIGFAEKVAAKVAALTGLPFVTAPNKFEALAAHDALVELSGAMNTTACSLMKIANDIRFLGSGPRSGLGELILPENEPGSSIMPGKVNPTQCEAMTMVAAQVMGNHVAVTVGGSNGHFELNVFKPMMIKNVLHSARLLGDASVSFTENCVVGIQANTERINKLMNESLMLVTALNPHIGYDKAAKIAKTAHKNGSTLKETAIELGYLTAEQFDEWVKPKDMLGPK
HTT-AS act: activates huntingtin-antisense promoter activity; AID 1508624; Potency, µM (highest dose often 57.5 µM), without a hit: top-dose activity change, positive = activation, hits mostly activators; 0.24% of 48,000 active; HEK293 HTT-AS promoter firefly luciferase reporter, 24 h; response scale: percent change from vehicle, -100% = no light; further: nearly all actives have a fitted effect of over 55% in size
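Firefly luciferase signal from promoter-reporter HEK293 cells was scaled between vehicle (0%) and zero RLU (-100%). Compounds were tested at final concentrations of up to 57.5 uM over 24 h at 37 degrees C. PTC124 at 50 uM final served as control inhibitor.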
PMP22 txn: modulators of PMP22 gene transcription in S16 Schwann cells; AID 1508649; S16 Pmp22-F2sN Schwann cells (luciferase reporters placed in the Pmp22 gene), FLuc/NLuc coincidence luminescence, 24 h; Potency, µM (titrated, usually from 57.5 µM), for the others: at the highest dose activity change, negative = inhibition, most hits filed as inhibitors; 2% of 43,000 active; active means clear falling dose curves in both reporters; inconclusive means both reporters move, but less clearly or upward; inactive means either reporter flat; the % is the NLuc reporter signal; further: on the % scale 0 is the no-effect control and ±100 the full control effect
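S16 Schwann cells carrying FLuc/NLuc coincidence reporter in the Pmp22 3' UTR treated with compound 24 h at 37C; FLuc then NLuc luminescence read sequentially by dual-luciferase reagents.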
pS6 MEF inh: reduces mTORC1 signaling in Tsc2 and p53 null MEF cells. 0.78% of 44,000 active. Tsc2-/- p53-/- MEF, phospho-rpS6 immunofluorescence/PI, 24 h. Potency, µM (titrated, usually from 38.3 µM), inactives show at the highest dose activity change, negative = inhibition, most hits filed as inhibitors. AID 493208;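 further: plate controls were DMSO for no effect and rapamycin for full effect; nearly all actives have a fitted effect of over 50% in size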
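Tsc2-/-, p53-/- mouse embryonic fibroblasts (empty-vector line) exposed to compound 24 hrs at 37 C, fixed, immunostained for phospho-rpS6 and counterstained with propidium iodide. Acumen laser scanning gives % positive cells from Alexa 488/PI ratio, thresholded using 7.5 nM rapamycin; PI count gives viability.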
Numbers without * were called inactive; u = inconclusive; x = no result shown; [ ] = another dose, or the depositor's remark. This is a sample that favours compounds with a hit; in the whole collection about 3.3% have one here. Unless noted, the call rests on the fitted dose curve; in most records, active means well fitted curve in the direction sought with a large enough effect; inconclusive means small, poorly fitted or top-dose-only effect, or another doubt; inactive means no such curve, though single readings can be large; an effect the other way counts as inactive or inconclusive. Potency means the concentration at half of the fitted maximal effect.

SMILES | HTT prom inh | S16 viability | FH mod | HTT-AS act | PMP22 txn | pS6 MEF inh
CCOc1ccc(S(=O)(=O)N(C(C)=O)c2ccc3oc(C)c(C(=O)OC)c3c2)cc1 | 2.5µM* | u | u | -79% | 5.4µM* | 6.6µM*
CCOc1ccc(CCNC(=O)c2ccc3nc(N4CCC(C)CC4)sc3c2)cc1OCC | u | -3% | -6% | -77% | -22% | -1%
CCCCNC(=O)c1cc(-c2ccc(OC)cc2)nc2n[nH]c(-c3cccc([N+](=O)[O-])c3)c12 | -26% | 16µM* | 6% | -1% | u | -5%
C=C[C@H]1CN2CC[C@@H]1C[C@H]2[C@H](O)c1ccnc2ccc(OC)cc12 | x | x | -14%[53.3 µM] | x | x | x
CCCCS(=O)(=O)c1oc(-c2ccc(F)cc2)nc1S(=O)(=O)c1ccc(C)cc1 | u | u | -14% | -91% | 8.4µM* | 4.1µM*
CC(=O)O[C@@H]1[C@H](O[C@@H]2O[C@H](CO)[C@@H](O)[C@H](O)[C@H]2O)[C@@H](O[C@@H]2O[C@@H](C)[C@H](O)[C@@H](O[C@@H]3O[C@H](CO)[C@@H](O)[C@H](O)[C@H]3O)[C@H]2O)[C@H](OC(=O)C23CCC4(C)C(=CCC5C6(C)CC(O)C(O[C@@H]7O[C@H](C(=O)O)[C@@H](O)[C@H](O)[C@H]7O)C(C)(C(=O)O)C6CCC54C)C2CC(C)(C)CC3O)O[C@@H]1C (some centres undefined) | x | x | 4%[13.5 µM] | x | x | x
CCCCN1C(=O)c2[nH]nc(-c3ccccc3O)c2C1c1ccc(OCc2ccccc2)cc1 (centres undefined) | 25µM* | u | -20% | -90% | u | -6%
CCOC(=O)N1CCc2c(sc3c2c(=O)n(-c2ccc(Cl)cc2)c(=O)n3CC(=O)Nc2ccccc2)C1 | -28% | 13µM* | 1% | -5% | u | 1%
COC(=O)c1c(C)oc2ccc(N(C(=O)c3ccncc3)S(=O)(=O)c3cc(C)ccc3C)cc12 | 28µM* | u | -21% | -39% | 12µM* | u
C/C=C(\C)C(=O)OCC1OC(OC2OC(COC(=O)/C(C)=C/C)C(OC3OC(CO)C(OC(=O)/C(C)=C/C)C(OC(=O)/C(C)=C/C)C3O)C(O)C2O)C(O)C(O)C1OC1OC(CO)C(OC(=O)/C(C)=C/C)C(OC(=O)/C(C)=C/C)C1O (centres undefined) | x | x | 8%[20.6 µM] | x | x | x
Cc1cc(-c2cc(O)ccc2Cl)cc2nnc(Nc3ccc(OCCN4CCCC4)cc3)nc12 | x | x | 0% | x | x | x
CCOC(=O)N1CCN(C(=O)Cn2sc3nc(C)cc(C)c3c2=O)CC1 | x | x | 4% | x | x | x
C=C1C(OC2OC(CO)C(O)C(O)C2O)CC2C(C)(C)C(O)CCC2(C)C1CC/C(C)=C\COC(=O)CC(=O)O (centres undefined) | x | x | -9%[20.6 µM] | x | x | x
CC(=O)OC1C(CO)OC(O[C@H]2[C@H](OC(=O)[C@]34CCC(C)(C)C[C@H]3C3=CCC5[C@@]6(C)CC[C@H](O[C@@H]7O[C@H](C(=O)O)[C@@H](O)[C@H](O[C@@H]8OC[C@@H](O)[C@H](O)[C@H]8O)[C@H]7O[C@@H]7O[C@H](CO)[C@H](O)[C@H](O)[C@H]7O)[C@@](C)(C=O)C6CC[C@@]5(C)[C@]3(C)C[C@H]4O)O[C@H](C)[C@H](OC3OC(C)C(OC4OCC(O)C(O)C4O)C(O)C3O)[C@@H]2O)C(O)C1O (some centres undefined) | x | x | 8%[13.5 µM] | x | x | x
COc1cc(CN(C(=O)c2ccc(OC(C)C)cc2)c2ccccn2)cc(OC)c1OC | 16µM* | -3% | -4% | -54% | u | -16%
C=CCC1=C[C@]2(OC)[C@H](C)[C@@H](c3ccc(OC)c(OC)c3)O[C@]2(OC)CC1=O | x | x | -3%[53.3 µM] | x | x | x
COc1ccc(OC)c(CCNC(=O)C(C)n2nc(C)c3c(C)n(-c4ccc(C)cc4)nc3c2=O)c1 (centres undefined) | 1.6µM* | u | -12% | -88% | u | -12%
COc1ccccc1CNC(=O)CCCCn1c(=O)c2ccccc2n(Cc2ccccc2F)c1=O | -3% | 3% | -1% | -16% | u | 0%
Cc1ccc(-c2nc3ccccc3[nH]2)cc1NC(=O)COc1ccccc1[N+](=O)[O-] | u | -29% | 6% | -36% | u | 2.3µM*
CCc1nn(CC(=O)NCc2ccccc2Cl)c(=O)c2cc3ccccc3n12 | 7% | 0% | -17% | -7% | u | -13%
CCC(C(=O)NCCc1cc(OC)ccc1OC)n1nc(C)c2c(C)n(-c3ccccc3)nc2c1=O (centres undefined) | u | -9% | -2% | -12% | -10% | -21%
O=C(CSc1nc2ccsc2c(=O)n1-c1ccc(Cl)cc1)NCc1ccc(Cl)cc1 | u | 6% | 2% | -39% | u | -3%
CCc1ccccc1NC(=O)C(=O)NCCc1sc(-c2cccc(F)c2)nc1C | -29% | 9% | -2% | -17% | u | 1%
O=C(Nc1ccc(Oc2ccccc2)cc1)c1ccc(F)c(S(=O)(=O)N2CCN(c3cccc(Cl)c3)CC2)c1 | u | u | -8% | -44% | 5% | 0%
Cn1nccc1Nc1nccc(-c2ccn([C@H](CO)c3ccc(Cl)c(F)c3)c(=O)c2)n1 | x | x | 1% | x | x | x
SMILES | HTT prom inh | S16 viability | FH mod | HTT-AS act | PMP22 txn | pS6 MEF inh
CCCCS(=O)(=O)c1oc(-c2cccs2)nc1S(=O)(=O)c1ccc(F)cc1 | u | 2.8µM* | -22% | -94% | 3µM* | 2.1µM*
Cc1ccccc1NC(=O)Cn1c(=O)n(CCCCCC(=O)NCc2ccccc2Cl)c(=O)c2sccc21 | -12% | 8% | 8% | -27% | u | -15%
CC1=C(C(=O)Nc2ccc(Cl)cc2)C(c2ccccc2C)n2ncc(C(=O)Nc3ccc(C)cc3)c2N1 (centres undefined) | u | u | u | -30% | -15% | -19%
C/C=C(\C)C(=O)O[C@H]1C[C@](C)(O)[C@H]2CC=C(C)[C@H]2[C@@H]2OC(=O)[C@H](C)[C@H]21 | x | x | -2%[53.3 µM] | x | x | x
CCN(CC)CCOC(=O)c1ccc(NC(=O)c2nn(-c3ccc(C)cc3)c(=O)c3c2c2ccccc2n3C)cc1 | -17% | 4.5µM* | -9% | -23% | 5.1µM* | 0.93µM*
COC(=O)c1c(C)oc2ccc(N(C(=O)Oc3ccccc3)S(=O)(=O)c3ccc(C(C)(C)C)cc3)cc12 | u | -21% | -18% | -27% | 6.6µM* | 5%
COc1cc(C2CC(=O)N(Cc3cccc(F)c3)c3ccccc3S2)cc(OC)c1OC (centres undefined) | 20µM* | -28% | -16% | -69% | u | 5%
Cc1ccc(S(=O)(=O)NCC(Nc2cccc(Cl)c2)c2ccccc2)cc1 (centres undefined) | 25µM* | -27% | u | -56% | u | u
